Most compounds without a hit are left out; they make up all but 15% or so of the library.
RORg inh: blocks mouse ROR gamma transcriptional activity; Drosophila S2 Gal4-RORgamma UAS-luciferase reporter, 20 h; Potency, µM (series often up to 53.6 µM), without a hit: top-dose activity change, negative = inhibition, most hits filed as inhibitors; actives 5.4% (n = 310,000); AID 2551; further: nearly all actives have a fitted effect of over 60% in size
Target sequence (P51450 whole entry, looked up, the tested form may be a part): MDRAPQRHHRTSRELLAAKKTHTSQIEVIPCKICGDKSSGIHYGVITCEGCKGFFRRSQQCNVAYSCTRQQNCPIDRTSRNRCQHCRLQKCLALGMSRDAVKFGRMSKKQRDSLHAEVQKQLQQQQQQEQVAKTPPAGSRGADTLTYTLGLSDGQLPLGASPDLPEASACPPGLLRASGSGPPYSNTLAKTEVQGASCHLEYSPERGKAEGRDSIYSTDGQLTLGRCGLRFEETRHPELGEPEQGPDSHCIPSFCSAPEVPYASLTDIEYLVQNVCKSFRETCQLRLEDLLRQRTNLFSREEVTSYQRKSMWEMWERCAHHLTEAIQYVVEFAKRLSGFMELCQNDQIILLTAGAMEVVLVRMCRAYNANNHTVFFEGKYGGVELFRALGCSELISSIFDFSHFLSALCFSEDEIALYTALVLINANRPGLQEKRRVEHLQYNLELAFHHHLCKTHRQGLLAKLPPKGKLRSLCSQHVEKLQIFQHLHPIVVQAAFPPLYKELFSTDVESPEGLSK
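Stably transfected Drosophila Schneider cells are the test system, with ROR gamma fused to Gal4 and luciferase under UAS control; luminescence is read after 20 hr of 700 uM copper sulfate induction at ambient temperature.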
DT40 TDP1 no CPT: qHTS for Inhibitors of human tyrosyl-DNA phosphodiesterase 1 (TDP1): qHTS in cells in absence of CPT; DT40 Tdp1-/- hTDP1 cells, no CPT, ATP luminescence, 48 h; Potency, µM (series often up to 46.2 µM), for inactives: at the highest dose activity change, negative = growth inhibition, usual class: inhibitors; actives 15% (n = 420,000); AID 686978, 2013; further: nearly all actives have a fitted effect of over 55% in size
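Compound effects on proliferation are scored in DT40 Tdp1-/-;hTDP1 cells in the absence of CPT. ATP levels (CellTiter-Glo luminescence) are recorded after a ≥48 hr, 37 °C incubation.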
ALOX12 inh: inhibitors of human 12S-lipoxygenase ALOX12; P18054; AID 1671190; actives 1.1% (n = 580,000); Potency, µM (highest dose often 108 µM), for inactives: at the top dose activity change, negative = inhibition, hits mostly inhibitors; purified 12hLO, xylenol orange hydroperoxide absorbance
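Purified human 12hLO at 150 nM in 25 mM Hepes, 0.01% Triton X-100, pH 7.0, preincubated 15 min at room temperature with compound. Reaction started with 40 uM arachidonic acid, 30 min at room temperature. Hydroperoxide measured by Fe-xylenol orange, 573/405 nm absorbance ratio.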
DT40 TDP1 CPT: growth inhibition of DT40 Tdp1-/-;hTDP1 cells with camptothecin (screen for TDP1 inhibitors); chicken DT40 Tdp1-/-;hTDP1 cells + 20 nM CPT, ATP luminescence, 48 h; Potency, µM (highest dose often 46.2 µM), for inactives: at the top dose activity change, negative = growth inhibition, actives largely listed as inhibitors; actives 12% (n = 420,000); further: nearly all actives have a fitted effect of over 55% in size
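Cell growth measured by CellTiter-Glo luminescence after a minimum 48 h, 37 C compound exposure with 20 nM CPT in Tdp1-knockout DT40 cells stably expressing hTDP1, seeded 400/well; qHTS titration format.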
ELG1 DNA repair: inhibitors of ELG1-dependent DNA repair in HEK293T cells; HEK293T ELG1-luciferase reporter, luminescence, 16 h; DNA damage induced by 5-fluorouridine; actives 2.3% (n = 330,000); Potency, µM (doses to about 46.1 µM), without a hit: top-dose activity change, negative = inhibition, most hits filed as inhibitors; further: nearly all actives have a fitted effect of over 55% in size
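Step one: seed 2,000 cells per well. Step two: pin-transfer compound or DMSO alongside 5-fluorouridine. Step three: incubate 16 hr, 37 °C, 5% CO2. Step four: add ONE-Glo, wait 30 min, read luminescence.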
Gal4-VP16 FLuc: inhibits Gal4-VP16 luciferase reporter, ROR gamma counter-screen. Drosophila S2 Gal4-VP16 UAS-luciferase, luminescence, 20 h. actives 3.5% (n = 310,000). AID 2546. Potency, µM (highest dose often 53.6 µM), for the others: top-dose activity, negative = inhibition, hits mostly inhibitors;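 further: Gal4-VP16 expression switched on by copper sulfate through the metallothionein promoter; nearly all actives have a fitted effect of over 50% in size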
An asterisk follows results filed as active; ? = inconclusive; / = not tested or not shown; [ ] = another dose, or the depositor's remark. The call rests on the fitted dose curve; in most records, active means well fitted curve in the direction sought with a large enough effect; inconclusive means small, poorly fitted or top-dose-only effect, or another doubt; inactive means no such curve, though single readings can be large; an effect the other way counts as inactive or inconclusive. On the % scale 0 is the no-effect control and ±100 the full control effect; potency means the concentration at half of the fitted maximal effect.

SMILES | RORg inh | DT40 TDP1 no CPT | ALOX12 inh | DT40 TDP1 CPT | ELG1 DNA repair | Gal4-VP16 FLuc
O=C(NC1CCCC1)c1c(OCC2CC2)cc(=O)n2c1CCOCC2 | / | / | 17% | / | / | /
Cc1cccc(C(=O)Nc2ccc(-c3nc4cc(C(C)C)ccc4o3)cc2)c1 | / | 16µM* | -16% | 16µM* | / | /
CCOc1ccc(NC(=S)NC(=O)c2c(Br)cnn2C)c([N+](=O)[O-])c1 | ? | 23µM* | ? | 21µM* | 24% | -1%
Cc1cc(C)cc(NC(=S)NC(=O)CCN2C(=O)c3ccccc3C2=O)c1 | 3.5µM* | ? | -18% | -28% | 2% | 4.5µM*
N#C/C(=C\c1ccccc1)C(=O)NC1CC1 | -9% | 5% | -2% | -16% | 4% | -3%
COc1cccc(-c2nc(-c3cc4cccc(C)c4nc3OC)no2)c1 | / | / | -4% | / | / | /
CC1CC(C)CN(C(=O)CSC2=Nc3ccccc3C3=NC(Cc4c[nH]c5ccccc45)C(=O)N23)C1 (centres undefined) | 25% | 16µM* | / | ? | -18% | -14%
c1ccc(CNc2nc(-c3cccnc3)nc3ccccc23)cc1 | 22% | ? | ? | ? | ? | 8%
COc1ccc(/C=C2\SC(=O)N(CCNC(=O)Cn3cnnn3)C2=O)cc1 | 5% | -13% | ? | -25% | ? | 3%
O=C1CN(C(=O)c2ccc(Cl)c(S(=O)(=O)N3CCc4ccccc43)c2)c2ccccc2N1 | 28% | 21µM* | -11% | 16µM* | ? | 3%
Cc1ccc(C(=O)O)c(OCC(=O)NCc2ccco2)c1 | / | / | -1% | / | / | /
CCc1nc2cc(N3CCC(C(=O)O)CC3)cnc2nc1CC | / | / | -12% | / | / | /
Cc1ccc(C)c(CNC(=O)c2ccc3c(c2)nc2n3CCCCC2)c1 | / | 18µM* | 2% | ? | / | /
CCOC(=O)c1c(S(=O)(=O)N2CCC(C(=O)Nc3ccc(OCC)cc3)CC2)c(C)n(C)c1C | / | -6% | -22% | -8% | / | /
CCN(C(=O)COC(=O)C1=COCCO1)c1ccccc1 | / | 6.5µM* | 5% | 6% | 13% | /
NC(c1csc(Nc2ccccn2)n1)c1ccccc1Cl (centres undefined) | / | ? | -13% | ? | / | /
CC(C)(C)c1ccc(OCC(=O)NCc2ccco2)c(Br)c1 | ? | 23µM* | -2% | -92% | ? | -15%
O/N=C/c1cccc(OCc2ccncc2)c1 | / | / | -15% | / | / | /
O=C(c1ccccc1OCC1CCCN(Cc2ccc(F)cc2)C1)N1CCCCC1 (centres undefined) | / | / | 10% | / | / | /
COc1cc(/C=C2/SC(=Nc3ccc(O)cc3)NC2=O)cc(OC)c1O | 9% | 12µM* | -11% | 16µM* | 16% | 7%
CC(=O)Nc1nc(-c2cccc3ccccc23)cs1 | 36% | ? | -2% | 15µM* | ? | 22%
Cc1cccc(C(=O)C(C)C(=O)c2cccc(C)c2)c1 | / | / | 6% | / | / | /
CCN(CC)C(=O)CSc1nc2ccc(NC(=O)CSc3nnc(N)s3)cc2s1 | 5% | ? | 0% | ? | 1% | 3%
COc1ccc(CCNC(=O)C(=O)NCC2OCCN2S(=O)(=O)c2ccc(Br)cc2)cc1OC (centres undefined) | ? | 7% | 18% | 3% | 21µM* | 7.9µM*
COc1cc(CN2CCN(c3ncnc4[nH]ccc34)CC2CCO)cc(OC)c1 (centres undefined) | / | / | 14% | / | / | /
SMILES | RORg inh | DT40 TDP1 no CPT | ALOX12 inh | DT40 TDP1 CPT | ELG1 DNA repair | Gal4-VP16 FLuc
O=C(NC1CCCC1)c1cc(Nc2cccc(C(F)(F)F)c2)nc2ccccc12 | / | ? | -13% | ? | / | /
Cc1cc(Cl)ccc1Oc1ccc(S(=O)(=O)N2CCCC2)cn1 | / | / | 25% | / | / | /
CC1=C[C@@H](CNS(=O)(=O)c2ccccc2)[C@H](C(C)C)C[C@H]1CC(=O)NCc1ccc(C#N)cc1 | / | / | 35µM* | / | / | /
CCn1c(N2CCN(Cc3cc(C)ccc3C)CC2)nc2c1c(=O)[nH]c(=O)n2C | / | / | -1% | / | / | /
COc1ccc2c(c1)Cc1sc(NC(=O)c3ccco3)nc1-2 | -27% | ? | 7% | ? | ? | ?
Cc1ccc(S(=O)(=O)Nc2nc3ccccc3nc2Nc2ccc3c(c2)OCCO3)c(C)c1 | / | / | 51% | / | / | /
Cc1cccc2cc(C#N)c(SCC(=O)N3CC(=O)Nc4ccccc43)nc12 | 17% | 2.1µM* | -22% | 2.6µM* | ? | -6%
COc1ccc(S(=O)(=O)N2CCCCCC2)cc1C(=O)N1CCN(c2ccccc2O)CC1 | / | ? | -24% | 15µM* | 13µM* | /
CCOC(=O)c1ccc2ncc(C(=O)OCC)c(NCCc3ccc(OC)c(OC)c3)c2c1 | / | 15µM* | 2% | 26µM* | / | /
CN(Cc1cccc(C#N)c1)C(=O)C1CCOCC1 | / | / | -3% | / | / | /
COc1cccc(NC(=O)c2sc3nc(C)c(C(=O)Nc4ccc(Cl)cc4)c(-c4ccc(Br)cc4)c3c2N)c1 | / | 7.3µM* | 0% | ? | / | /
CCC(=O)N(C1CCOCC1)C1CCN(S(=O)(=O)c2cccnc2)CC1 | / | / | 42% | / | / | /
COc1ccccc1CNC(=O)c1cc(-c2cc(F)ccc2OC(C)C)n[nH]1 | / | 21µM* | -8% | 16µM* | / | /
S=c1[nH]c(-c2ccccc2)cn1-c1ccccc1 | 10µM* | 3% | ? | 8% | ? | 10µM*
CC(C)(C)OC(=O)N1CCC(c2c(C(=O)N3CCC(c4ccccc4)C3)cnn2-c2ccc(Cl)cc2)CC1 (centres undefined) | / | 16µM* | -14% | 13µM* | / | /
CC(C)CC(C(=O)NC1CCCC1)N(Cc1cccs1)C(=O)c1snc(C(N)=O)c1N (centres undefined) | -1% | ? | -22% | ? | 18µM* | -9%
CCN(CC)CC(=O)Nc1sc(C)cc1C(=O)c1ccc(C)cc1 | 3.2µM* | ? | 117% | ? | -18% | 6.3µM*
Cc1cnc(-c2ccccc2)n1C1CCCN(C(=O)COc2ccc(F)cc2)C1 (centres undefined) | / | / | 60% | / | / | /
C=CCC1C=C(Cc2ccccc2)CC(CC=C)N1 (centres undefined) | 1% | 23µM* | -7% | 18µM* | -6% | 7%
CCOC(=O)Cn1c(=NC(=O)C2COc3ccccc3O2)sc2cc(S(N)(=O)=O)ccc21 (centres undefined) | 10% | 21µM* | -23% | ? | -18% | -12%
Cc1ccc(C)c(-c2nc(NC(=O)c3cc(C)on3)sc2C)c1 | / | / | 23% | / | / | /

Assay outcomes deposited in PubChem by National Center for Advancing Translational Sciences (NCATS).
